PubChem BioAssay
Several values for one entry are separate records, joined by “and”; a condition that tells them apart may be missing. Identical values can stand only once. Activity calls are given as the source filed them.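 How the source made its calls, unless noted: active means thallium flux through the channel raised or lowered by more than 3 SD from vehicle-only wells, actives on both sides; inactive means the rest.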

Assays:
[1] = liver-stage malaria parasite growth inhibition, primary screen, cell-based, HepG2, luciferase luminescence, HepG2 viability (AID 624349; in the data active means parasite load remaining mostly below about 12%, no sharp cut-off; inactive means mostly above about 10%;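 further: 100% = mean of DMSO negative control wells on the same plate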); conditions: P. berghei liver stage in HepG2, luciferase luminescence, concentration not given here; parasite load remaining: stronger effect = lower value; viability: measured here: HepG2 viability without parasites
[2] = Cy5 fluorescence interference with SSB-bound oligo, artefact control for HCV NS3 helicase inhibitor project, biochemical, NIH Clinical Collection, E. coli SSB (AID 743268; call rule not given here)
[3] = system: Hepatitis C virus NS3 helicase; assay: HCV NS3 helicase inhibitors, primary screen, biochemical, fluorescence polarization, NIH Clinical Collection (AID 743270; call rule not given here); conditions: NS3 helicase binding to Cy5-dT15 DNA, stronger effect = higher value, concentration not given here
[4] = target: Single-stranded DNA-binding protein (Escherichia coli (strain K12)) (UniProt P0AGE0); assay: E. coli SSB displacement from DNA, counter-screen for HCV NS3 helicase inhibitor project, biochemical, fluorescence polarization, NIH Clinical Collection (AID 743271; in the data active means inhibition above about 28%); conditions: stronger effect = higher value, concentration not given here
[5] = fluorescence interference in NS3h assay format, artefact control for HCV NS3 helicase inhibitor project, biochemical, NIH Clinical Collection (AID 743272; call rule not given here;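 further: HCV NS3 helicase with a Cy5 labelled single stranded DNA probe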); conditions: fluorescence interference counterscreen, stronger effect = lower value
[6] = modulation of C. elegans fzo-1 (AID 1259413; call rule not given here;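 further: fzo-1 mutant C. elegans worms in liquid wells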); conditions: C. elegans fzo-1 modulator screen, mean read-out; stronger effect = higher value
[7] = sensitizers of A549 cells to miR-34 induction, primary screen, imaging, A549 dox-inducible miR-34, nuclei and caspase counts (AID 1347080;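 active means compounds whose cell count with miR-34 switched on is under 0.7 times the count with it off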); conditions: A549 miR-34 inducible, Hoechst nuclei count, 48 h
F380Y = assay: modulators of BK channel variants, profiling panel, selectivity assay, cell-based, U2OS BacMam, thallium flux, beta subunits (AID 1259406); conditions: at 30 µM;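 further: initial slope of Thallos dye fluorescence rise after thallium is added; log ratio against the mean of 0.3% DMSO vehicle wells on the same plate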
F380Y/beta1 = assay: as above; conditions: at 30 µM
F380Y/beta2Delta = assay: as above; conditions: at 30 µM
F380Y/beta4 = assay: as above; conditions: at 30 µM
[8] = target: Calcium-activated potassium channel subunit alpha-1 (Homo sapiens) + Leucine-rich repeat-containing protein 26 (Homo sapiens) (UniProt Q12791+Q2I0M4); assay: as above; conditions: F380Y/Slo1WT/gamma1, at 30 µM
Chain of Calcium-activated potassium channel subunit alpha-1 (Homo sapiens) + Leucine-rich repeat-containing protein 26 (Homo sapiens) (Q2I0M4 whole entry, looked up, one chain of several): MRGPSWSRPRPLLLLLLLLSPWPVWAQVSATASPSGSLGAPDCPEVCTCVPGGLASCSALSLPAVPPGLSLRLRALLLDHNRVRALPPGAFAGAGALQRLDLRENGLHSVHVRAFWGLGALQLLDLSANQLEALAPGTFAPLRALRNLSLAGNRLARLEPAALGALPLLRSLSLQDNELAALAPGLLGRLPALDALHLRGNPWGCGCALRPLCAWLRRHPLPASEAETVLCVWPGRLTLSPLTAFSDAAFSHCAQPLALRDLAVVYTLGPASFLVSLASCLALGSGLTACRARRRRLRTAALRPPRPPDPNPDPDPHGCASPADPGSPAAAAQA

R275C = assay: as above; conditions: at 30 µM
R275C/beta1 = assay: as above; conditions: at 30 µM
R275C/beta2Delta = assay: as above; conditions: at 30 µM
R275C/beta4 = assay: as above; conditions: at 30 µM
R275C/Slo1WT/beta2 = assay: as above; conditions: at 30 µM
[9] = survival rescue of mitochondrial mutant cells in low glucose, primary screen, MELAS cybrids, Rieske KO mouse fibroblasts, CellTiter-Glo (AID 1508586;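 active means mean z-score across replicates of 1.96 or higher in either the MELAS or the Rieske mutant cell line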;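 further: z relative to plate mean and SD of compound and empty wells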)
[10] = viability rescue of complex I mutant cybrids, primary screen, cell-based, galactose medium, ATP luminescence (AID 1645843;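 active means z-score of at least 1.8 in each of two replicates, scored against plate mean and spread of sample wells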;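 further: positive z means more ATP and so rescue of galactose-driven cybrid death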); conditions: complex I mutant cybrid cells, 72 h, stronger effect = higher value
[11] = ovarian cancer cell viability with rucaparib, profiling panel, oncology-focused library, rucaparib conditional (AID 1508598;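 active means normalized viability below 100% at a tested concentration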); conditions: patient-derived ovarian cancer cells, CellTiter-Glo viability, 144 h, stronger effect = lower value
[12] = stronger effect = lower value, cell number ratio, induced over uninduced
[13] = measured here: relative caspase fold change +Dox/-Dox
[14] = measured here: total cells with miR-34 induction, stronger effect = lower value
[15] = measured here: total cells without miR-34 induction
[16] = MELAS cybrid survival, CellTiter-Glo 48 h, stronger effect = higher value
[17] = Rieske KO mouse fibroblast survival, CellTiter-Glo 72 h

CN/C(=C\[N+](=O)[O-])NCCSCc1csc(CN(C)C)n1
11400: cell count [7, 14]
inactive: parasite load remaining [1] 44.5% and 113% | fluorescence ratio [2] 1.02 | inhibition [3] 1.19% | inhibition [4] -0.1% | fluorescence ratio [5] 0.97 | mean signal [6] 274 | fold change [7, 12] 0.871 | log fold change Tl+ flux (F380Y) 0.0132 | log fold change Tl+ flux (F380Y/beta1) -0.0313 | log fold change Tl+ flux (F380Y/beta2Delta) 0.0292 | log fold change Tl+ flux (F380Y/beta4) 0.0177 | log fold change Tl+ flux [8] -0.0126 | log fold change Tl+ flux (R275C) 0.0141 | log fold change Tl+ flux (R275C/beta1) -0.02 | log fold change Tl+ flux (R275C/beta2Delta) -0.0114 | log fold change Tl+ flux (R275C/beta4) -0.00775 | log fold change Tl+ flux (R275C/Slo1WT/beta2) 0.0359
13100: cell count [7, 15]
5.48: fold change [7, 13]
104% and 78.4%: viability [1]

CSc1nc2cc(Oc3cccc(Cl)c3Cl)c(Cl)cc2[nH]1
1.31 and 0.403: fold change [7, 13]
inactive: parasite load remaining [1] 14.4% | fluorescence ratio [2] 0.98 | inhibition [3] 5.94% | inhibition [4] 3.75% | fluorescence ratio [5] 0.96 | mean signal [6] 206 | fold change [7, 12] 0.963 and 0.988 | z-score [9, 16] -0.167 and -0.17 | z-score [10] -1.88 | log fold change Tl+ flux (F380Y) -0.0619 | log fold change Tl+ flux (F380Y/beta1) 0.0498 | log fold change Tl+ flux (F380Y/beta2Delta) -0.03 | log fold change Tl+ flux (F380Y/beta4) 0.0138 | log fold change Tl+ flux [8] -0.000443 | log fold change Tl+ flux (R275C) 0.0179 | log fold change Tl+ flux (R275C/beta4) 0.0585 | log fold change Tl+ flux (R275C/Slo1WT/beta2) 0.0178
78.3%: viability [1]
5860 and 7990: cell count [7, 14]
6080 and 8080: cell count [7, 15]
-0.137 and -0.629: z-score [9, 17]
active: log fold change Tl+ flux (R275C/beta1) 0.416 | log fold change Tl+ flux (R275C/beta2Delta) 0.248

COc1ccc2[nH]c(S(=O)Cc3ncc(C)c(OC)c3C)nc2c1 (stereo not given)
9290 and 8180: cell count [7, 14]
1.73 and 0.384: fold change [7, 13]
inactive: parasite load remaining [1] 75.4% | fluorescence ratio [2] 1.05 | inhibition [3] -1.19% | inhibition [4] -0.1% | fluorescence ratio [5] 1.01 | mean signal [6] 220 | fold change [7, 12] 1.06 and 1.02 | z-score [9, 16] -0.201 | z-score [10] 0.665 | log fold change Tl+ flux (F380Y) 0.0414 | log fold change Tl+ flux (F380Y/beta1) 0.0445 | log fold change Tl+ flux (F380Y/beta2Delta) -0.007 | log fold change Tl+ flux (F380Y/beta4) 0.0255 | log fold change Tl+ flux [8] 0.0493 | log fold change Tl+ flux (R275C) -0.061 | log fold change Tl+ flux (R275C/beta1) 0.0126 | log fold change Tl+ flux (R275C/beta2Delta) 0.00561 | log fold change Tl+ flux (R275C/beta4) 0.0354 | log fold change Tl+ flux (R275C/Slo1WT/beta2) 0.0116
8760 and 8050: cell count [7, 15]
0.0948: z-score [9, 17]
78.3%: viability [1]

O=C(c1ccc(OCCN2CCCCC2)cc1)c1c(-c2ccc(O)cc2)sc2cc(O)ccc12
0.306 and -0.238 and 0.0318: z-score [9, 17]
active: fluorescence ratio [5] 0.8 | viability ([11]; at 0.00122 µM, OCI-P5x cells, with rucaparib 20 µM, 100% = cells with rucaparib alone) 97.6% | viability ([11]; at 0.00488 µM, OCI-P5x cells, with rucaparib 20 µM, 100% = cells with rucaparib alone) 79.4% | viability ([11]; at 0.00488 µM, OCI-P5x cells, without rucaparib) 94.8% | viability ([11]; at 0.0195 µM, OCI-P5x cells, with rucaparib 20 µM, 100% = cells with rucaparib alone) 90% | viability ([11]; at 0.0195 µM, OCI-P5x cells, without rucaparib) 94.3% | viability ([11]; at 1.25 µM, OCI-P5x cells, with rucaparib 20 µM, 100% = cells with rucaparib alone) 89.1% | viability ([11]; at 5 µM, OCI-P5x cells, with rucaparib 20 µM, 100% = cells with rucaparib alone) 40% | viability ([11]; at 5 µM, OCI-P5x cells, without rucaparib) 63.8%
inactive: fluorescence ratio [2] 1.04 | inhibition [3] -7.73% | inhibition [4] 4.1% | mean signal [6] 205 | z-score [9, 16] -0.537 and -0.644 and -0.85 | viability ([11]; at 0.000305 µM, OCI-C5x cells, with rucaparib 10 µM, 100% = cells with rucaparib alone) 108% | viability ([11]; at 0.000305 µM, OCI-C5x cells, without rucaparib) 112% | viability ([11]; at 0.000305 µM, OCI-P5x cells, with rucaparib 20 µM, 100% = cells with rucaparib alone) 101% | viability ([11]; at 0.000305 µM, OCI-P5x cells, without rucaparib) 110% | viability ([11]; at 0.00122 µM, OCI-C5x cells, with rucaparib 10 µM, 100% = cells with rucaparib alone) 116% | viability ([11]; at 0.00122 µM, OCI-C5x cells, without rucaparib) 116% | viability ([11]; at 0.00122 µM, OCI-P5x cells, without rucaparib) 103% | viability ([11]; at 0.00488 µM, OCI-C5x cells, with rucaparib 10 µM, 100% = cells with rucaparib alone) 131% | viability ([11]; at 0.00488 µM, OCI-C5x cells, without rucaparib) 107% | viability ([11]; at 0.0195 µM, OCI-C5x cells, with rucaparib 10 µM, 100% = cells with rucaparib alone) 113% | viability ([11]; at 0.0195 µM, OCI-C5x cells, without rucaparib) 110% | viability ([11]; at 0.0781 µM, OCI-C5x cells, with rucaparib 10 µM, 100% = cells with rucaparib alone) 121% | viability ([11]; at 0.0781 µM, OCI-C5x cells, without rucaparib) 107% | viability ([11]; at 0.0781 µM, OCI-P5x cells, with rucaparib 20 µM, 100% = cells with rucaparib alone) 118% | viability ([11]; at 0.0781 µM, OCI-P5x cells, without rucaparib) 125% | viability ([11]; at 0.313 µM, OCI-C5x cells, with rucaparib 10 µM, 100% = cells with rucaparib alone) 114% | viability ([11]; at 0.313 µM, OCI-C5x cells, without rucaparib) 118% | viability ([11]; at 0.313 µM, OCI-P5x cells, with rucaparib 20 µM, 100% = cells with rucaparib alone) 105% | viability ([11]; at 0.313 µM, OCI-P5x cells, without rucaparib) 104% | viability ([11]; at 1.25 µM, OCI-C5x cells, with rucaparib 10 µM, 100% = cells with rucaparib alone) 134% | viability ([11]; at 1.25 µM, OCI-C5x cells, without rucaparib) 117% | viability ([11]; at 1.25 µM, OCI-P5x cells, without rucaparib) 101% | viability ([11]; at 5 µM, OCI-C5x cells, with rucaparib 10 µM, 100% = cells with rucaparib alone) 124% | viability ([11]; at 5 µM, OCI-C5x cells, without rucaparib) 109% | log fold change Tl+ flux (F380Y) 0.0852 | log fold change Tl+ flux (F380Y/beta1) 0.00638 | log fold change Tl+ flux (F380Y/beta2Delta) 0.0463 | log fold change Tl+ flux (F380Y/beta4) 0.0721 | log fold change Tl+ flux [8] -0.00263 | log fold change Tl+ flux (R275C) 0.0285 | log fold change Tl+ flux (R275C/beta1) 0.00107 | log fold change Tl+ flux (R275C/beta2Delta) 0.0378 | log fold change Tl+ flux (R275C/beta4) 0.0617 | log fold change Tl+ flux (R275C/Slo1WT/beta2) -0.0543

CC[C@H]1OC(=O)[C@H](C)[C@@H](O[C@H]2C[C@@](C)(OC)[C@@H](O)[C@H](C)O2)[C@H](C)[C@@H](O[C@@H]2O[C@H](C)C[C@H](N(C)C)[C@H]2O)[C@](C)(O)C[C@@H](C)CN(C)[C@H](C)[C@@H](O)[C@]1(C)O
10500 and 11200: cell count [7, 15]
inactive: parasite load remaining [1] 58.8% and 152% and 299% | fluorescence ratio [2] 1.05 | inhibition [3] 1.36% | inhibition [4] -1.24% | fluorescence ratio [5] 1.02 | mean signal [6] 266 | fold change [7, 12] 0.953 and 0.891 | z-score [10] 1.2 | log fold change Tl+ flux (F380Y) 0.0649 | log fold change Tl+ flux (F380Y/beta1) 0.00314 | log fold change Tl+ flux (F380Y/beta2Delta) 0.0029 | log fold change Tl+ flux (F380Y/beta4) -0.0644 | log fold change Tl+ flux [8] -0.014 | log fold change Tl+ flux (R275C) 0.011 | log fold change Tl+ flux (R275C/beta1) 0.0228 | log fold change Tl+ flux (R275C/beta2Delta) -0.0452 | log fold change Tl+ flux (R275C/beta4) -0.073 | log fold change Tl+ flux (R275C/Slo1WT/beta2) 0.026
2.3 and 7.33: fold change [7, 13]
118% and 82.2% and 91.4%: viability [1]
9960 and 9940: cell count [7, 14]
